Experimental data published in ChEMBL document CHEMBL4808148, “HDAC6 screening dataset using tau-based substrate in an enzymatic assay yields selective inhibitors and activators” (2021).
Hit rate of the full screen: of about 5,600 compounds, about 390 (7%) showed an effect of 50% or more. The sample as a whole holds a higher share of strong results than the screen did. Residues, ends and D or L forms follow the SMILES beside them.

How the values were obtained:
[1] = target: T1, Protein deacetylase HDAC6 (Homo sapiens) (UniProt Q9UBN7); conditions: at 10 µM
T1 sequence (whole entry): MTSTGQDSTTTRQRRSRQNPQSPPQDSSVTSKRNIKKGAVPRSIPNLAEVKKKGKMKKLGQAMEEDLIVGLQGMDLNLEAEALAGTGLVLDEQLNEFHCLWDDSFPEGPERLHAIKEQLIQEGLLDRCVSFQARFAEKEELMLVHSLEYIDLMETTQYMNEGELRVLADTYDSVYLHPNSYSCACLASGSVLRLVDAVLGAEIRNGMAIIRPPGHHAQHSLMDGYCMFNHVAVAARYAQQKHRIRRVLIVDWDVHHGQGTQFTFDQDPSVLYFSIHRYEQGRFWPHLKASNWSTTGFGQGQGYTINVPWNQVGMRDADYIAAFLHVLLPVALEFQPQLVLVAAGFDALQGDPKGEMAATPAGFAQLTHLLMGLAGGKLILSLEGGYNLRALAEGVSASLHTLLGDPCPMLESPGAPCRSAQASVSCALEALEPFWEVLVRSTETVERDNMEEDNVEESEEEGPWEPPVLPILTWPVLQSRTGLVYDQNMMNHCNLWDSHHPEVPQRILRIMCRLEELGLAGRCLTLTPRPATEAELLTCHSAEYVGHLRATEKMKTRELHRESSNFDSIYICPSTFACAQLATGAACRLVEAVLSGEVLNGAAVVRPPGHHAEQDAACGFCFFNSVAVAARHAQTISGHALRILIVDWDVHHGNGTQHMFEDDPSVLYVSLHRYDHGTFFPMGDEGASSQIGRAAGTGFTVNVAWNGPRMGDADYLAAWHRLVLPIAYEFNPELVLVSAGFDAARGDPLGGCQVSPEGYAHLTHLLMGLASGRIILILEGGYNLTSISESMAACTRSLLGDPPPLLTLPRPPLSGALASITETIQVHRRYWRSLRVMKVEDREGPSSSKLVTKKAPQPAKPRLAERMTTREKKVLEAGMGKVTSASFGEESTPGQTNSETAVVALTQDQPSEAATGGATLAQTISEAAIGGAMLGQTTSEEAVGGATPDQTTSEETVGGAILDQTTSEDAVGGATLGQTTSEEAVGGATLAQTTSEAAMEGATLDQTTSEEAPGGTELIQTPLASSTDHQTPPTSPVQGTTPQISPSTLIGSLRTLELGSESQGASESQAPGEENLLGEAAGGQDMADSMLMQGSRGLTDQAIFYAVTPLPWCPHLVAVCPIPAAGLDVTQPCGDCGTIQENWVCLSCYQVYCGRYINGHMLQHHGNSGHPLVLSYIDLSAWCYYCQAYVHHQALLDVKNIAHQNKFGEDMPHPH

[2] = target: Protein deacetylase HDAC6 (Homo sapiens) (UniProt Q9UBN7); conditions: at 10 µM; remark: listed apart in the source

Row | Compound | inhibition [1] | inhibition [2]
1 | CSc1ccccc1OCC(O)CNC(C)C (configuration not stated) | 8.76% | –
2 | NS(=O)(=O)Oc1ccc2c3c(c(=O)oc2c1)CCCCC3 | 91.6% | –
3 | O=C(/C=C/c1cccc(F)c1)NC1CC1 | 52.8% | –
4 | CCNCc1cc(C(C)(C)C)c(O)c(C(C)(C)C)c1 | 36.2% | –
5 | TOCOFERSOLAN, CHEMBL2108106 | – | 6.6%
6 | CCOc1c2c(c(OCC)c3ccccc13)C(=O)N(c1ccc(CC(=O)NS(=O)(=O)c3ccccc3)cc1)C2 | 3.49% | –
7 | Cc1ccc(Cl)c(OCC(O)CNC(C)(C)C)c1 (configuration not stated) | 14.8% | –
8 | C[C@H](Cc1ccc2c(c1)OC(C(=O)O)(C(=O)O)O2)NC[C@H](O)c1cccc(Cl)c1 | 16.3% | –
9 | CC1=C(O)C(=O)[C@@H]2O[C@@H]2C1=O | -8.14% | –
10 | CCCc1ccc(C(=O)O)cc1 | 29.1% | –
11 | CC(C)CC(NC(=O)C1CCCN1)C(=O)NCC(N)=O (stereo not drawn) (H-Pro-Leu-Gly-NH2; configuration not given here) | 40.6% | –
12 | Cn1cc(-c2cc(Oc3cc(F)c(NC(=O)C4(C(=O)Nc5ccccc5)CC4)cc3F)ccn2)cn1 | 13.7% | –
13 | C[C@@H]([C@H](O)c1ccccc1)N(C)C | -0.94% | –
14 | C[C@H](/C=C/[C@H](C)C(C)(C)O)[C@H]1CC[C@H]2/C(=C/C=C3C[C@@H](O)C[C@H](O)C3)CCC[C@]12C | 9.32% | –
15 | COc1cccc2c1C(=O)c1c(O)c3c(c(O)c1C2=O)C[C@@](O)(C(=O)CO)C[C@@H]3O[C@H]1C[C@H](N2CCO[C@H](OC)C2)[C@H](O)[C@H](C)O1 | 43.2% | –
16 | Nc1ncnc2c1c(-c1cnc3[nH]ccc3c1)nn2C1CCCC1 | 27.2% | –
17 | Cc1cc(NC(=O)C(c2ccccc2)N2CCCc3ccccc32)no1 (configuration not stated) | 6.26% | –
18 | O=C(O)CC(S)C(=O)O (configuration not stated) | 18.6% | –
19 | CC(C)CN(C[C@@H](OP(=O)(O)O)[C@H](Cc1ccccc1)NC(=O)O[C@H]1CCOC1)S(=O)(=O)c1ccc(N)cc1 | 7.63% | –
20 | CCC(CC)n1ccc2c(C(=O)NCc3c(C)cc(C)[nH]c3=O)cc(C#N)cc21 | 15.2% | –
21 | CNC(=O)Oc1ccccc1OC(C)C | 19.4% | –
22 | CCN(CC)C(=O)C1(c2ccccc2)CC1CN (configuration not stated) | -2.35% | –
23 | Cc1cc(O)c2c(c1)C(=O)c1cc(O)cc(O)c1C2=O | 99.6% | –
24 | COc1cc2c(cc1OC)CN(C(=O)/C=C/c1c(-c3ccccc3)n(C)c3ncccc13)CC2 | 33.3% | –

Row | Compound | inhibition [1] | inhibition [2]
25 | COC(=O)c1ccc2c(c1)nc(NC(=O)c1ccccc1)n2CCCc1ccccc1 | -9.35% | –
26 | Cc1ccccc1OCC(O)CNCCOc1ccc(C(N)=O)cc1 (configuration not stated) | 0.61% | –
27 | CO[C@@H](C(=O)N1Cc2[nH]nc(NC(=O)c3ccc(N4CCN(C)CC4)cc3)c2C1)c1ccccc1 | 21.1% | –
28 | CCc1c(C(=O)C(N)=O)c2c(OCC(=O)O)cccc2n1Cc1ccccc1 | 20% | –
29 | O=C(Nc1ccc(C(F)(F)F)cn1)N1CCN(c2ncccc2C(F)(F)F)CC1 | -6.44% | –
30 | Cc1ccc(C23CNCC2C3)cc1 (configuration not stated) | -3.02% | –
31 | c1ccc(C2(c3ccccc3)CC2=C2NCCN2)cc1 | 17% | –
32 | O=C(O)[C@@H](O)[C@@H](O)[C@H](O)[C@@H](O)C(=O)O | 1.05% | –
33 | c1ccc(CCNc2nc(-c3ccccc3)cs2)cc1 | 79.1% | –
34 | CN(C)c1nc(N)c(C(=O)Nc2cccnc2)nc1Cl | 100% | –
35 | C[n+]1ccccc1CN=O | 10.8% | –
36 | COc1cc(NC(=O)c2ccccn2)ccc1Cl | 101% | –
37 | Cc1nc(-c2cccnc2)sc1C(=O)Nc1ccccc1-c1cn2c(CN3CCOCC3)csc2n1 | 11.9% | –
38 | CC(=O)N[C@H]1[C@@H](OC(C)C)O[C@H](COC(C)=O)[C@@H](OC(C)=O)[C@@H]1OC(C)=O | -0.18% | –
39 | CC(OC(=O)NCC1(CC(=O)O)CCCCC1)OC(=O)C(C)C (configuration not stated) | 3.02% | –
40 | O=C(OCC(COC(=O)c1cccnc1)(COC(=O)c1cccnc1)COC(=O)c1cccnc1)c1cccnc1 | 7.98% | –
41 | O=C(O)c1ccccc1NC(=O)C12CC3CC(CC(C3)C1)C2 | 8.92% | –
42 | CC(C)(C)c1[nH]cnc1/C=c1\[nH]c(=O)/c(=C/c2ccccc2)[nH]c1=O | 77.4% | –
43 | O=c1cc(-c2ccc(O)c(O)c2)oc2cc(O)cc(O)c12 | 100% | –
44 | CC(C)(C)c1ccc(O)cc1 | 17.6% | –
45 | Cc1cccc2c1CC[C@H](CN1CCC(c3c(Cl)cccc3Cl)CC1)C[C@@H]2O | -4.44% | –
46 | NC(Cc1ccc(O)cc1)C(=O)O (racemic) | 12.8% | –
47 | CCCCCCCCCCCCCCCC(=O)OCCC1CCN(CCCN2c3ccccc3Sc3ccc(S(=O)(=O)N(C)C)cc32)CC1 | 9.91% | –
